Source: ChEMBL document CHEMBL3988442, “University of Dundee, Small-Polar-MMV Screening Library” (2021)
About 900 (1.7%) of roughly 53,000 compounds showed an effect of 50% or more. Shown is part of a subset that was picked to be rich in strong results.

System: Mycobacterium tuberculosis
Experiment: Cornell - Phenotypic assay to identify agents that inhibit growth of Mycobacterium tuberculosis
Format: functional
Set-up: scale not given: direction of the effect not stated beside the values
Settings: 10 mM as filed; unlikely as a test dose

SMILES	Percent Effect [%]
Cc1cnc(-c2nc(O)c3c(n2)CN(C(=O)C2CCCC2)CC3)cn1	-5.983
CC(C)(NC(=O)c1coc(COc2cccc(F)c2)n1)C(N)=O	8.84
O=C1CN(C(=O)C2CN(c3ccccc3)CCO2)CCN1 (stereo unspecified)	14.68
Fc1cccc(N2CCCC3(CN(Cc4nccs4)CCO3)C2)c1.O=C(O)C(F)(F)F.O=C(O)C(F)(F)F (stereo unspecified)	39.92
CCOCC1CN(C(=O)Cc2ccccn2)Cc2cn(C)nc21 (stereo unspecified)	-4.26
CN(CCn1nc2ccccn2c1=O)CC(=O)NC1CC1	-0.7088
O=C(Cc1cccs1)N1CC[C@H]2[C@@H]1CCC(=O)N2c1cccnc1.O=C(O)C(F)(F)F	4.016
Cn1cc(CN(Cc2ccccc2)CC(O)c2cccs2)cn1 (stereo unspecified)	103.2
COCCn1cncc1CN1CCCC(C)(c2ccccc2)C1 (stereo unspecified)	16.9
CCC(C)NC(=O)c1coc(COc2cccc(F)c2)n1 (stereo unspecified)	60.97
Cc1ccc(Oc2c(F)cccc2OC[C@@H](N)CC(C)C)cc1	106.4
Cc1cccnc1CN(C)C(C(=O)O)c1ccc(-n2cccn2)cc1 (stereo unspecified)	103.2
COc1ccc(-c2nc(CN3CC(n4cccn4)C3)no2)cc1	15.06
O=C(c1cc(COc2ccc3c(c2)OCO3)[nH]n1)N1CCSCC1	102
CCC[C@H]1CN(c2nc(CO)cs2)C[C@@H]1NC(=O)C1(COC)CC1	20.53
CC(C)(C)OC(=O)N1CCCc2ccc(NCc3ncc[nH]3)cc21	-12.48
CS(=O)(=O)N1Cc2ccnn2CC(C(=O)NCc2cccnc2)C1.O=C(O)C(F)(F)F.O=C(O)C(F)(F)F (stereo unspecified)	-34.93
CCc1noc(C(C)N2CCc3c(ncn3C3CC3)C2)n1 (stereo unspecified)	-20.08
Cc1nn(C)c(N(C)C)c1CNCc1ccnn1C	46.97
COc1ccc(C2CN(c3nc(C)cc(C)n3)CCN2C(C)=O)cc1 (stereo unspecified)	37.66
c1ccc(-c2nc3c(c(NCCc4c[nH]cn4)n2)CCNC3)cc1	96.35

SMILES	Percent Effect [%]
O=C(NCCCN1CCOCC1)Nc1cnc2cc(Cl)ccc2c1O	32.37
CC(C)CN1Cc2cccc(NC(=O)Cc3ccon3)c2C1	8.389
Cc1cccc(CNC(=O)CC2CCN(C(=O)C(C)C)CC2)n1	-31.48
Cn1cc(CNC(=O)Nc2ccc(S(=O)(=O)C(F)F)cc2)cn1	33.37
CC(C)c1ccc(C#N)c(N2CC(C)(C)[C@@](C)(O)C2)n1	23.89
COc1ccc(NC(=O)CNc2ccc(Br)cc2F)cc1	107.2
COc1ccc(CN2C[C@@H]3CC[C@H](C2)N(S(C)(=O)=O)C3)cc1	-9.044
CCCNC(=O)NC(=O)CNC(C)(C)c1ccc2c(c1)OCO2	0.4574
CO[C@H]1CCN(c2nnc(C)s2)C[C@@H]1Cc1ccccc1.O=C(O)C(F)(F)F	35.25
Cc1cc(N2CCCC(c3[nH]ncc3Cc3ccccc3)C2)nc(N)n1 (stereo unspecified)	13.81
COc1cc(CN2CC(=O)N(c3ccc(C)cc3)CC2C)cc(OC)c1 (stereo unspecified)	47.02
C1CN(Cc2noc(C3CC3)n2)CCN(Cc2nnc(C3CC3)o2)C1	-22.59
O=C(C[S+]([O-])Cc1csc(C2CCCC2)n1)Nc1ccccc1 (stereo unspecified)	105.1
CN(C)C(=O)C1(C)CN(Cc2cn(C)c3ccc(F)cc23)CCO1 (stereo unspecified)	20.08
Clc1ccc(N2CCN(CCCN3CCCCC3)CC2)nc1	25.77
Cc1cn2c(n1)CCC(NC(=O)CCOc1cccc(F)c1)C2 (stereo unspecified)	5.433
Cc1ncc(C(=O)NCCNc2ncccn2)s1	-0.6021
Cc1csc2c(C3CCN(CCOc4ccccc4F)CC3)nc(C)n12	-14.57
COc1c(C2CCCN2C(=O)c2cncnc2C)c(C)nn1C (stereo unspecified)	-27.58
Cc1ncc(S(=O)(=O)Nc2ccnn2C(C)C)[nH]1	85.6
O=C(O)C(F)(F)F.O=C(c1ccccc1F)N1CCC2(CC1)CC(Oc1ccccn1)CO2 (stereo unspecified)	20.39

SMILES	Percent Effect [%]
COc1ccc2[nH]cc(-c3ccnc(NC4CCCC4)n3)c2c1	104.1
NC(=O)C(NC(=O)COC1CCCCC1)c1ccccc1 (stereo unspecified)	22.67
CN(Cc1noc(C(C)(C)C)n1)Cc1ccccc1N1CCCCC1	2.184
CS(=O)(=O)NCCCNC(=O)c1cccc(-n2cccc2)c1	-24.26
CCc1ccc(NC(=O)C(C)N2CCN(Cc3ncc[nH]3)CC2)cc1 (stereo unspecified)	-0.1574
CN(C)CCn1c(=O)oc2ccc(NC(=O)CC(C)(C)C)cc21	16.94
CC(CNC(=O)c1ccc(C#N)cc1)N1CCc2ccccc21 (stereo unspecified)	20.43
CS(=O)(=O)N1CC(c2n[nH]c3ncccc23)C1	-14.19
COCCN1CCO[C@H]2CN(Cc3cc[nH]n3)C[C@H]21.O=C(O)C(F)(F)F.O=C(O)C(F)(F)F	-6.862
O=C(C1CC1)N1CCCC(C2=Nc3ccccc3S(=O)(=O)N2)C1 (stereo unspecified)	29.99
CN1C(=O)[C@H](OC(N)=O)[C@@H](C(=O)Nc2ccccc2)C12CCNCC2	-56.88
Cc1cnc(-c2nc(NC3CCCC3)ncc2-c2onc(C)c2C)cn1	7.273
Cc1cccc(CN2CCC3(CCC(C(=O)N(C)C)O3)CC2)n1 (stereo unspecified)	35.49
CN(C)c1ncc(-c2ccncc2)c(CCNC(=O)C2CC2)n1	23.54
COCC(=O)N1CCCCC1c1ccncn1 (stereo unspecified)	-40.59
Cc1cccc(C2CCCCCN2Cc2cn(C)nc2C)c1 (stereo unspecified)	15.03
CCC(NC(=O)Nc1ccc(OC)c(C)c1)c1ccncc1 (stereo unspecified)	89.35
COC(=O)[C@H](CCSC)NC(=O)Cn1ccc2c(Cl)cccc21	106.6
Cc1cc(C(C)(O)CNC(=O)OC(C)(C)C)c(C)o1 (stereo unspecified)	14.94
